From PubChem BioAssay (EPA / NIEHS)
Values joined by “and” are separate entries in the source; they are usually repeats but may differ in a detail not shown here. Equal values may be shown once. Where a structure was tested more than once in an assay, its records may differ in their call. Active and inactive are the calls of the source. Rule for the calls: active = hit-call score of the fitted dose curve at least 0.9, where 1 is the maximum; inactive = score below 0.9.

The compounds below were run on Tumor necrosis factor (Homo sapiens) (UniProt P01375) (assay: BSK_LPS_TNFa: BioMAP Diversity Plus: LPS Assay for Tumour Necrosis Factor alpha (TNFa) Biomarker Activity (AID 2283085)). Settings: primary human HUVEC with PBMC; actives raise or lower the signal.
Chain of Tumor necrosis factor (Homo sapiens) (P01375 whole entry, looked up): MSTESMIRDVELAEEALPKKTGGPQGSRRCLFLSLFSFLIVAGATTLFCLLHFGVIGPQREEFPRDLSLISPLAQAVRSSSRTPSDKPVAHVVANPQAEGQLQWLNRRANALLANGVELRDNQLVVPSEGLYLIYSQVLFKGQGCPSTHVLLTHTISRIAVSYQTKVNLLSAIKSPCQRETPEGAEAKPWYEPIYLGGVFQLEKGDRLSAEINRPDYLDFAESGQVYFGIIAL
In short: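 Read-out is ELISA of TNFa in primary human endothelial cell–PBMC co-cultures at 24 h after compound. Activity in either direction was fitted against DMSO.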
For `CC(C)CCCC(C)(C)O`, the outcome was “inactive”. In the case of `C#C[C@]1(O)CC[C@H]2[C@@H]3CCc4cc(O)ccc4[C@H]3CC[C@@]21C`, the outcome is reported as “inactive”. `c1ccc(OCCOc2ccccc2)cc1` was tested, and the outcome was “inactive”. In the case of `NC(=O)c1c(Cl)cccc1Cl`, the outcome is reported as “inactive”.

These compounds were tested on Vascular cell adhesion molecule 1 (VCAM1), VCAM1 (gene 7412) (assay: BSK_LPS_VCAM1: BioMAP Diversity Plus: LPS Assay for Vascular cell adhesion molecule 1 (VCAM1) Biomarker Activity (AID 2283086)). Settings: primary human HUVEC with PBMC; actives raise or lower the signal.
In short: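 HUVEC + PBMC co-culture, LPS system; compound 24 h; VCAM-1 by ELISA; bidirectional fit vs DMSO control; parallel SRB (0.1%, TCA-fixed, 560 nm) for cytotoxicity.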
For `CC/C(=C(\c1ccccc1)c1ccc(OCCN(C)C)cc1)c1ccccc1`, the AC50 was 24.3 µM (active) and 13.6 µM (active). `CC(=O)CCC=C(C)CCC=C(C)C` was tested, and the outcome was “inactive”. For `CC(C)Cc1ccc(C(C)C(=O)O)cc1` (stereo unspecified), the outcome was “inactive”. `CC(C)(CO)CO` was tested, and the outcome was “inactive”. With `OCC(F)(OC(F)(F)C(F)(OC(F)(F)C(F)(F)C(F)(F)F)C(F)(F)F)C(F)(F)F` (stereo unspecified) the AC50 was 5.05 µM (active) and the outcome was “inactive”. In the case of `C=C(C)C(=O)OCCC(F)(F)C(F)(F)C(F)(F)C(F)(F)C(F)(F)C(F)(F)C(F)(F)C(F)(F)F`, the AC50 is reported as 1.22 µM (active) and the outcome is reported as “inactive”. In the case of `CC(C)CCCC(C)(C)O`, the outcome is reported as “inactive”. With `C#C[C@]1(O)CC[C@H]2[C@@H]3CCc4cc(O)ccc4[C@H]3CC[C@@]21C` the AC50 was 6.47 µM (active). In the case of `c1ccc(OCCOc2ccccc2)cc1`, the outcome is reported as “inactive”. For `CCCO[Si](OCCC)(OCCC)OCCC`, the outcome was “inactive”. `CCCCCCCC1CCCC1=O` (stereo unspecified) was tested, and the outcome was “inactive”. `c1ccc2c(c1)-c1ccc3ccc4cccc5cc-2c1c3c45` was tested, and the outcome was “inactive”. `NC(=O)c1c(Cl)cccc1Cl` was tested, and the outcome was “inactive”. For `CC1=CC(C)C(C=O)C(C)C1` (stereo unspecified) (tested in a mixture with another compound), the outcome was “inactive”. For `CC=CC(=O)C1=C(C)C=CCC1(C)C`, the outcome was “inactive”. `O=C(O)C(F)(F)OC(F)(F)C(F)(F)OC(F)(F)C(F)(F)C(F)(F)C(F)(F)F` was tested, and the AC50 was 24.4 µM (active) and the outcome was “inactive”. With `C=CC(=O)OCC(CO)(COC(=O)C=C)COC(=O)C=C` the AC50 was 0.14 µM (active). `c1ccc(Sc2ccccc2)cc1` was tested, and the AC50 was 31.6 µM (active). For `CC(=O)c1ccc(C)cc1`, the outcome was “inactive”. With `CCCCCCCCCC(=O)OCC` the outcome was “inactive”. `CC1(C)[C@H](C=C(Cl)Cl)[C@H]1C(=O)OCc1cccc(Oc2ccccc2)c1` was tested, and the outcome was “inactive”. In the case of `O=C(O)C(F)(F)C(F)(F)C(F)(F)C(F)(F)C(F)(F)C(F)(F)C(F)(F)C(F)F`, the outcome is reported as “inactive”. With `OCCN1CCOCC1` the outcome was “inactive”. `COC(=O)c1ccc(C(=O)OC)cc1` was tested, and the outcome was “inactive”.
